Assay [1] in a line: Nuclear factor erythroid 2-related factor 2/antioxidant responsive element (Nrf2/ARE) small molecule agonists: qHTS cell viability counter screen in human keratinocytes (AID 1919968; active = well fitted curve in the direction sought with a large enough effect in the repeat runs; an effect the other way counts as inactive or inconclusive; also: nearly all actives have a fitted effect of over 55% in size; also: potency is read from the fitted curve at half-maximal effect). The method in brief:
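Cells of the KeratinoSens line were plated at 1,500 per well and left for 5 h before compound transfer from DMSO stocks. After a 23 h incubation (37 C, 5% CO2), CellTiter-Fluor was added. Signal was taken as fluorescence intensity 1 h later.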
On the technique in general: Quantitative high-throughput screening tests each substance at several concentrations.

Assay [2] in a line: Nuclear factor erythroid 2-related factor 2/antioxidant responsive element (Nrf2/ARE) small molecule agonists: luciferase reporter gene qHTS assay in human keratinocytes (AID 1919969; also: nearly all actives have a fitted effect of over 35% in size; also: potency is read from the fitted curve at half-maximal effect). (In a reporter assay the amount or activity of a reporter protein is the signal.)
The target of assay [3] is KiSS-1 receptor (Homo sapiens) (UniProt Q969F8). Briefly: Human kisspeptin (KISS1R) small molecule agonists, calcium flux assay in KISS1R-HEK293 cells (AID 1920064; active = well fitted curve in the direction sought with a large enough effect in the repeat runs; an effect the other way counts as inactive or inconclusive). The essentials:
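Cell line: HEK293, stable human KISS1R. Dye loading 1 h at 37 C after 18 h culture. Read: kinetic fluorescence, 480/540 nm, 3 min at 1 s intervals.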
Background: Calcium assays in cells follow changes in intracellular calcium, usually with a dye or a luminescent sensor.

A short description of assay [4]: G protein-coupled receptor (GPCR) small molecule agonists, calcium flux assay: HEK293 wild type cell line counter screen (AID 1920065). The method in brief: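 Tox21 10K compounds, 15 concentrations each in triplicate, pin-transferred in DMSO onto dye-loaded cells; kinetic read at 480/540 nm for 3 min, 1 s intervals.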
Assay [5] in a line: p53 small molecule agonists, cell-based qHTS assay with human liver microsomes (AID 1963577).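 Also: p53 response element beta-lactamase reporter cells with liver microsomes plus NADPH.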 The method in brief: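 With metabolic activation: human liver microsomes (0.5 mg/mL final) plus NADPH (0.5 mg/mL final) added alongside compounds to p53RE-bla cells; 16 h 37 C exposure; beta-lactamase read by LiveBLAzer fluorescence.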
The nature of assay [6]: p53 small molecule agonists, cell-based qHTS assay with rat liver microsomes (AID 1963578). The essentials:
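Metabolic activation by rat liver microsomes and NADPH, each 0.5 mg/mL final, added right after compounds to p53RE-bla reporter cells (4,000/well, plated 5 h earlier). 16 h at 37 C, then LiveBLAzer substrate for 2 h at room temperature in the dark; fluorescence read-out.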

A short description of assay [7]: p53 small molecule agonists, cell-based qHTS assay with human liver microsomes: qHTS cell viability counter screen (AID 1963579). Also: nearly all actives have a fitted effect of over 45% in size. The essentials: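 Metabolic activation used human liver microsomes and NADPH, both 0.5 mg/mL final, over 16 hours at 37 C on p53RE-bla cells (4,000/well). Cytotoxicity measured by CellTiter-Glo luminescence, 30 min at room temperature.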

Assay [8] in a line: p53 small molecule agonists, cell-based qHTS assay with rat liver microsomes: qHTS cell viability counter screen (AID 1963580). Also: nearly all actives have a fitted effect of over 45% in size. The essentials: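 After the beta-lactamase ratio was read, CellTiter-Glo was added to the same wells and luminescence measured at 30 min; cells had been treated 16 h at 37 C with compounds, rat liver microsomes and NADPH (0.5 mg/mL final each).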
The nature of assay [9]: p53 small molecule agonists, cell-based qHTS assay: qHTS cell viability counter screen (AID 1963581). Also: nearly all actives have a fitted effect of over 45% in size. Also: potency is read from the fitted curve at half-maximal effect. The essentials: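 ATP content measured by luminescence in HCT-116 p53RE-bla cells treated 16 h at 37 C, same wells as the reporter screen.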
Assay [10] in a line: p53 small molecule agonists, cell-based qHTS assay (AID 1963582; active = well fitted activation curve with a large enough effect in the signal ratio in the repeat runs, not every such curve was filed as active; the % refers to the signal ratio). The method in brief: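 16 h compound exposure (37 C) of p53 response element–bla cells, preceded by 5 h recovery at 37 C/5% CO2; read-out via LiveBLAzer B/G FRET substrate, 2 h RT, fluorescence intensity.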
Assay [11] addresses 5-hydroxytryptamine receptor 2A (Homo sapiens) (UniProt P28223). Briefly: 5-hydroxytryptamine receptor 2A (HTR2A) small molecule antagonists, cell-based qHTS assay (AID 1963586). Also: nearly all actives have a fitted effect of over 45% in size. The method in brief: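 CHO cells stably expressing human HTR2A were plated for 18 h at 37 C, then loaded with calcium dye for 1 h. Compounds were preincubated 5 min at room temperature before DOI (4 nM solution) was added. Kinetic fluorescence was read for 3 min.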

For assay [12] the target is unchanged. Briefly: 5-hydroxytryptamine receptor 2A (HTR2A) small molecule agonists, cell-based qHTS assay (AID 1963587). Also: nearly all actives have a fitted effect of over 30% in size. The essentials: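 CHO cells stably expressing human HTR2A, plated 18 h, loaded with calcium dye 1 h at 37 C. Agonist mode: compounds added and intracellular calcium fluorescence recorded kinetically for 2 min at 1 sec intervals.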
The target of assay [13] is Muscarinic acetylcholine receptor M1 (Homo sapiens) (UniProt P11229). Briefly: Cholinergic receptor muscarinic 1 (CHRM1) small molecule antagonists, cell-based qHTS assay (AID 1963588). Also: nearly all actives have a fitted effect of over 40% in size. The method in brief: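 Compounds were tested at 15 concentrations in three independent runs. Dye-loaded CHRM1-CHO cells were exposed 5 min at room temperature before stimulation by acetylcholine added at 50nM. Intracellular calcium was read kinetically on FDSS for 3 min.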

Assay [14] shares this target. Briefly: Cholinergic receptor muscarinic 1 (CHRM1) small molecule agonists, cell-based qHTS assay (AID 1963589). Also: nearly all actives have a fitted effect of over 35% in size. The essentials: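 Homogeneous fluorescence calcium flux, agonist mode. Human M1-expressing CHO cells; compound dosed at 15 concentrations, three independent runs; signal sampled every 1 sec.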
Assay [15] is described as follows: cAMP Responsive Elements (CRE) small molecule agonists, cell-based qHTS assay (AID 1963590). The method in brief: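 HEK 293T cells stably bearing CRE-bla were plated at 2,000 cells per well and rested 18 h. Compounds, positive controls or DMSO were added for 3 h at 37 C. LiveBLAzer B/G substrate was then loaded for 2 h at room temperature.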
A short description of assay [16]: cAMP Responsive Elements (CRE) small molecule antagonists, cell-based qHTS assay (AID 1963591; active = well fitted inhibition curve with a large enough effect in the signal ratio in the repeat runs, not every such curve was filed as active; the % refers to the signal ratio). The essentials:
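First, CRE-bla HEK293T cells settled 18 h at 37 C. Next, compound and 0.25 uM final NKH477 were applied for 3 h. Last, LiveBLAzer B/G substrate was loaded for 2 h at room temperature.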

For assay [17], the target named is Beta-2 adrenergic receptor (Homo sapiens) (UniProt P07550). As to the kind of experiment: Adrenergic beta2 receptor (ADRB2) small molecule antagonists, cell-based qHTS assay (AID 1963592). Also: series mostly up to about 92 µM; nearly all actives have a fitted effect of over 50% in size. The essentials: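 Assay format: CHO-ADRB2 cells, 18-20hr seeding at 37C/5% CO2, then compound plus 1nM isoproterenol agonist mix for 0.5hr RT. Homogeneous time-resolved fluorescence cAMP detection after 1hr, expressed as 665/615 nm ratio.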

For assay [18], the target named is D(2) dopamine receptor (Homo sapiens) (UniProt P14416). Briefly: Dopamine D2 receptor (DRD2) small molecule agonists, cell-based qHTS assay (AID 1963594). Also: nearly all actives have a fitted effect of over 35% in size. The method in brief: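 HEK293 cells stably expressing human DRD2, pre-treated with PDE inhibitor Ro20-1724 (0.1 mM final) and compound 10 min at room temperature, then stimulated with NKH477 (200nM […]) for 30 min. cAMP read by HTRF (665/620 nm).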

For assay [19] the target is unchanged. As to the kind of experiment: Dopamine D2 receptor (DRD2) small molecule antagonists, cell-based qHTS assay (AID 1963595; active = well fitted inhibition curve with a large enough effect in the signal ratio in the repeat runs, with a control signal flat; the % refers to the signal ratio). The essentials: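 HEK293 cells stably expressing DRD2, preincubated with 0.1 mM Ro20-1724 and compounds 10 min, were stimulated with 200 nM NKH477 plus 12 nM quinpirole for 30 min at room temperature; cAMP measured by HTRF (665/620 nm).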

In assay [20] the target is Gonadotropin-releasing hormone receptor (Homo sapiens) (UniProt P30968). Briefly: Human gonadotropin-releasing hormone receptor (GnRHR) small molecule agonists, calcium flux assay in GnRHR-HEK293 cells (AID 1920063). Also: nearly all actives have a fitted effect of over 35% in size. The method in brief:
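Compounds dissolved in DMSO are pin-transferred onto dye-loaded GnRHR-HEK293 cells, which were seeded 18 h before at 37 C/5% CO2. Calcium signal is read as fluorescence intensity at 1 s intervals for 3 min.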

“And” between values parts separate entries of the source, which are not always exact repeats. Identical values can stand only once. Inconclusive results are not listed. The source holds several records for some structures; these can differ, active in one and inactive in another. The source made the active and inactive calls. Unless noted, calls follow the shape of the full dose curve.

Sequence of D(2) dopamine receptor (Homo sapiens) (P14416 whole entry, looked up): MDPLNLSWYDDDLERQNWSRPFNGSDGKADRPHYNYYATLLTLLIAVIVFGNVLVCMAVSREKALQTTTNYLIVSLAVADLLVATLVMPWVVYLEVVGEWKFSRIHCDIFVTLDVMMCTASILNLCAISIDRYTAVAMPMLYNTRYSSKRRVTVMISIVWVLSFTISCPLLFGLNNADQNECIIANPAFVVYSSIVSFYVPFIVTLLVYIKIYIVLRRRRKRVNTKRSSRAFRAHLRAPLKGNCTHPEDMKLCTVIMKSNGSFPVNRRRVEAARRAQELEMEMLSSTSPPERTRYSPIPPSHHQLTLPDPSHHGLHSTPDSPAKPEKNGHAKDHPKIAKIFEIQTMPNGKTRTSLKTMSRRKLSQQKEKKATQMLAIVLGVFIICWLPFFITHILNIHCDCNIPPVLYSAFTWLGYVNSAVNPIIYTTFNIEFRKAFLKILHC
Sequence of 5-hydroxytryptamine receptor 2A (Homo sapiens) (P28223 whole entry, looked up): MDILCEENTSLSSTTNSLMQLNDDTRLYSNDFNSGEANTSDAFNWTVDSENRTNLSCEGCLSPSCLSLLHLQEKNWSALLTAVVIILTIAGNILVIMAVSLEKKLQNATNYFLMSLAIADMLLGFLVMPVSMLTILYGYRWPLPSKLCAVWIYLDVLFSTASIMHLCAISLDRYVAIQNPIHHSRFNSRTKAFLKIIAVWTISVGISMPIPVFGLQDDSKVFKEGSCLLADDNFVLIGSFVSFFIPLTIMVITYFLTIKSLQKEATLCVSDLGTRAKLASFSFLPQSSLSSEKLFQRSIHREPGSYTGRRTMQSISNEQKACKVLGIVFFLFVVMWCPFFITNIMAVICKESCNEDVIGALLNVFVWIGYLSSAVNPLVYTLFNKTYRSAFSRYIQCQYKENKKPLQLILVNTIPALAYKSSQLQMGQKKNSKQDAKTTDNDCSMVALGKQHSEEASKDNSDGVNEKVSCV
Sequence of KiSS-1 receptor (Homo sapiens) (Q969F8 whole entry, looked up): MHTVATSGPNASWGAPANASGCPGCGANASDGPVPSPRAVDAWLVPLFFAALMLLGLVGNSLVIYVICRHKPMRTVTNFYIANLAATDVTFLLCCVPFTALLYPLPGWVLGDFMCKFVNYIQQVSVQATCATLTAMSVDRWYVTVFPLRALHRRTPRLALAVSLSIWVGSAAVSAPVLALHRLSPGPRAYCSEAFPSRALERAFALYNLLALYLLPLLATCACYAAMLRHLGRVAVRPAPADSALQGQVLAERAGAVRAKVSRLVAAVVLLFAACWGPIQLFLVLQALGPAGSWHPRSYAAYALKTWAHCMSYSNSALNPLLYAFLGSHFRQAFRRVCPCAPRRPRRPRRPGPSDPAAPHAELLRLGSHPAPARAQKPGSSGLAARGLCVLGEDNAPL
Sequence of Muscarinic acetylcholine receptor M1 (Homo sapiens) (P11229 whole entry, looked up): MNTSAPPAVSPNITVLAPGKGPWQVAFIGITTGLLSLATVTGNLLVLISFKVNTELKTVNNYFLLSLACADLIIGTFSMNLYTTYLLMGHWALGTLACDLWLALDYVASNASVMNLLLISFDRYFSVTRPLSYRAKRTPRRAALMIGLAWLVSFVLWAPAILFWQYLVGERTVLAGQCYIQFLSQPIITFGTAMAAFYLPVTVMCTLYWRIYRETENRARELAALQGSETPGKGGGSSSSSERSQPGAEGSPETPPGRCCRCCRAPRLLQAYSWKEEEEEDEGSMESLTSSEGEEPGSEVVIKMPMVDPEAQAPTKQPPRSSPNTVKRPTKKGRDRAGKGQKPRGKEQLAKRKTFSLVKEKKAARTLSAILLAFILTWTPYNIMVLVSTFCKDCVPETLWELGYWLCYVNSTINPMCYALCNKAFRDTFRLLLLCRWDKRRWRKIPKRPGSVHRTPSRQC
Sequence of Beta-2 adrenergic receptor (Homo sapiens) (P07550 whole entry, looked up): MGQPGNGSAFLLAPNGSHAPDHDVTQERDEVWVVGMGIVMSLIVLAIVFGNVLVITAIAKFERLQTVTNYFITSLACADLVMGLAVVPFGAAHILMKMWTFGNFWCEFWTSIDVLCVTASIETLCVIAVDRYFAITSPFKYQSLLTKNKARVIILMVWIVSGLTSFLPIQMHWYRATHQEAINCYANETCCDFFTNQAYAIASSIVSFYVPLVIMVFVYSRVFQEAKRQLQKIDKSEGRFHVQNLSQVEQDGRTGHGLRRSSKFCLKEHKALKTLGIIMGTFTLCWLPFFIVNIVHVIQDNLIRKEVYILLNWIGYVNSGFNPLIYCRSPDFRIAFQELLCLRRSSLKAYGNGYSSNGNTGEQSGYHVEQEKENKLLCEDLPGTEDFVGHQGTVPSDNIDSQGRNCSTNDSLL
Sequence of Gonadotropin-releasing hormone receptor (Homo sapiens) (P30968 whole entry, looked up): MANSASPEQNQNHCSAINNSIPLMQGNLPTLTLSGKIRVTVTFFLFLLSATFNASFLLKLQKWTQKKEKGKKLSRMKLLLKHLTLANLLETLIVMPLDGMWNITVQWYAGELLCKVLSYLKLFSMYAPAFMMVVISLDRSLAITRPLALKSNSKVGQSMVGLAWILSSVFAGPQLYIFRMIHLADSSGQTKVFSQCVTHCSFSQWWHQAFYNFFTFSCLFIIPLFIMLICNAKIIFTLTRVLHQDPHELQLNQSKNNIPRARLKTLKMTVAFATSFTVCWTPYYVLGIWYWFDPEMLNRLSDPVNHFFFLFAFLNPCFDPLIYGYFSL

As for `CCCC[n+]1cccc(C)c1`, the Potency entry in assay [1], in assay [2], in assay [3], in [4], in [5] and in [6] was “inactive” each time. Also, the Potency result in assay [7], in assay [8], in assay [9], in assay [10], in assay [11] and in assay [12] was “inactive” in each case. Moreover, the Potency result in assay [13], in assay [14], in assay [15], in assay [16], in [17] and in [18] was “inactive” each time. Also, the Potency result in assay [19] was “inactive”.
Regarding `CCCCN(CC)C(=O)SCCC`, the Potency entry in assay [1], in assay [2], in assay [3], in assay [4], in assay [5] and in assay [6] was “inactive” in each case. The Potency entry in [7], in [8], in assay [9], in assay [10], in [11] and in assay [13] was “inactive” in each case. Further, the Potency result in assay [15], in [16], in assay [17], in [18] and in [19] was “inactive” in each case.
Take `N#CC(Cl)(Cl)Cl`: the Potency result in assay [1], in assay [2], in [3], in assay [4], in assay [5] and in assay [6] was “inactive” in each case. The Potency result in assay [7], in [8], in assay [9], in [10], in [11] and in assay [12] was “inactive” throughout. Also, the Potency result in assay [13], in assay [14], in assay [15], in assay [16], in assay [17] and in assay [18] was “inactive” throughout. Moreover, in [19], the Potency entry is “inactive”.
Take `O=C(Nc1ccc(Br)cc1)c1cc(Br)cc(Br)c1O`: the Potency in assay [1] is 6.09 µM (active) and 6.11 µM (active) and 7.5 µM (active); in assay [2], 54.3 µM (active) and 10.9 µM (active) and 13.3 µM (active); in assay [9], “inactive and 3.97 µM (active)”. The Potency entry in assay [20], in [5], in assay [6], in assay [7], in [8] and in assay [10] was “inactive” throughout. The Potency result in assay [16], in [18] and in assay [19] was “inactive” throughout.
As to `Nc1ccccc1C(=O)OCCc1ccccc1`, the Potency entry in assay [1], in assay [3], in [4], in [5], in assay [6] and in assay [7] was “inactive” each time. Also, the Potency result in [8], in assay [9], in [10], in assay [11], in [12] and in assay [13] was “inactive” in each case. Moreover, the Potency entry in assay [14], in [17], in assay [18] and in assay [19] was “inactive” throughout. For the same molecule, the Potency in assay [2] was 488 nM (active) and inactive.
Consider `CCCCCCCCCl`, for which the Potency result in assay [1], in [2], in [20], in assay [5], in [6] and in assay [7] was “inactive” each time. The Potency entry in assay [8], in assay [9], in assay [10], in [11], in [12] and in [13] was “inactive” in each case. Besides, the Potency result in assay [14], in assay [15], in [16], in [17], in assay [18] and in [19] was “inactive” in each case.
For the molecule `CC(C)(C)C(=O)C(Cl)Cl`, the Potency entry in [1], in assay [2], in [3], in [4], in assay [5] and in assay [6] was “inactive” in each case. For the same molecule, the Potency entry in [7], in assay [8], in [9], in [10], in assay [11] and in assay [12] was “inactive” each time. Besides, the Potency result in assay [13], in assay [14], in assay [15], in [16], in assay [17] and in assay [18] was “inactive” each time. Besides, the Potency result in assay [19] was “inactive”.

Source of the values: PubChem BioAssay (Tox21).
